Out of some 5,500 compounds screened, about 2,000 (36%) were called active. Inconclusive results (about 18%) are left out. Cut-off read from the data, not from the text of the source: active = normalized growth mostly below about 0.91 (no sharp cut-off); inconclusive = no clear call, values can overlap the other calls; inactive = mostly above about 0.92. The list shows a part of the results.
Assay: chemical genetic growth profiling, strain panel (AID 1159580);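 note: tested at 20 µM; growth read once vehicle control cultures reached saturation at 30 °C; 1 = growth at the plate median or of vehicle wells; lower values mean less growth of the strain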
Conditions: growth OD

Measured: normalized growth

CO[C@H]1CC(O[C@@H]2/C(C)=C/C[C@@H]3C[C@@H](C[C@]4(CC[C@H](C)[C@@H](C5CCCCC5)O4)O3)OC(=O)[C@@H]3C=C(C)/C(=N\O)[C@H]4OC/C(=C\C=C\[C@@H]2C)[C@]43O)O[C@@H](C)C1O (stereo not given in full)
inactive: S. cerevisiae deletion strains, locus YKL009W, strain mrt4, active compounds read low 0.975 | S. cerevisiae deletion strains, locus YKL068W, active compounds read low 1 | S. cerevisiae deletion strains, locus YKL085W, strain MDH1 (second series), active compounds read low 0.997 | S. cerevisiae deletion strains, locus YKL085W, strain MDH1, active compounds read low 0.997 | S. cerevisiae deletion strains, locus YKL160W, strain elf1, active compounds read low 0.993 | S. cerevisiae deletion strains, locus YKL190W, strain CNB1, active compounds read low 0.982 | S. cerevisiae deletion strains, locus YKR026C, strain gcn3, active compounds read low 1.02 | S. cerevisiae deletion strains, locus YKR091W, strain srl3, active compounds read low 1.01 | S. cerevisiae deletion strains, locus YLL001W, strain dnm1, active compounds read low 0.974 | S. cerevisiae deletion strains, locus YLL026W, active compounds read low 1.01 | S. cerevisiae deletion strains, locus YLL041C, strain sdh2, active compounds read low 1.01 | S. cerevisiae deletion strains, locus YLR027C, strain aat2, active compounds read low 1.01 | S. cerevisiae deletion strains, locus YLR058C, strain SHM2, active compounds read low 0.987 | S. cerevisiae deletion strains, locus YLR102C, strain apc9, active compounds read low 0.997 | S. cerevisiae deletion strains, locus YLR221C, strain rsa3, active compounds read low 1.01 | S. cerevisiae deletion strains, locus YLR258W, strain gsy2, active compounds read low 1 | S. cerevisiae deletion strains, locus YLR268W, strain sec22, active compounds read low 0.928 | S. cerevisiae deletion strains, locus YLR320W, strain mms22, active compounds read low 0.96 | S. cerevisiae deletion strains, locus YLR330W, strain CHS5, active compounds read low 0.978 | S. cerevisiae deletion strains, locus YLR342W, strain FKS1, active compounds read low 0.985 | S. cerevisiae deletion strains, locus YLR357W, strain rsc2, active compounds read low 0.854 | S. cerevisiae deletion strains, locus YLR370C, strain arc18, active compounds read low 0.993 | S. cerevisiae deletion strains, locus YLR371W, strain rom2, active compounds read low 0.995 | S. cerevisiae deletion strains, locus YLR384C, strain iki3, active compounds read low 1.01 | S. cerevisiae deletion strains, locus YLR418C, strain cdc73, active compounds read low 0.936 | S. cerevisiae deletion strains, locus YML016C, strain PPZ1, active compounds read low 0.995 | S. cerevisiae deletion strains, locus YML032C, strain rad52, active compounds read low 0.987 | S. cerevisiae deletion strains, locus YML120C, strain ndi1, active compounds read low 0.995 | S. cerevisiae deletion strains, locus YML124C, strain tub3, active compounds read low 1 | S. cerevisiae deletion strains, locus YMR058W, strain fet3, active compounds read low 1.02 | S. cerevisiae deletion strains, locus YMR078C, strain ctf18, active compounds read low 0.986 | S. cerevisiae deletion strains, locus YMR125W, strain sto1, active compounds read low 1.03 | S. cerevisiae deletion strains, locus YMR129W, active compounds read low 1.02 | S. cerevisiae deletion strains, locus YMR205C, strain PFK2, active compounds read low 0.997 | S. cerevisiae deletion strains, locus YMR223W, strain ubp8, active compounds read low 0.993 | S. cerevisiae deletion strains, locus YMR231W, strain pep5, active compounds read low 0.998 | S. cerevisiae deletion strains, locus YMR263W, strain SAP30, active compounds read low 0.977 | S. cerevisiae deletion strains, locus YMR307W, strain GAS1, active compounds read low 0.911 | S. cerevisiae deletion strains, locus YNL067W, strain RPL9B, active compounds read low 0.988 | S. cerevisiae deletion strains, locus YNL071W, strain lat1, active compounds read low 1.02 | S. cerevisiae deletion strains, locus YNL209W, strain ssb2, active compounds read low 0.977 | S. cerevisiae deletion strains, locus YNL233W, strain BNI4, active compounds read low 0.971 | S. cerevisiae deletion strains, locus YNL248C, strain rpa49, active compounds read low 1.03 | S. cerevisiae deletion strains, locus YNL250W, strain rad50, active compounds read low 0.967 | S. cerevisiae deletion strains, locus YNL271C, strain bni1, active compounds read low 0.922 | S. cerevisiae deletion strains, locus YNL298W, strain CLA4, active compounds read low 0.933 | S. cerevisiae deletion strains, locus YNL307C, strain MCK1, active compounds read low 0.957 | S. cerevisiae deletion strains, locus YNL322C, strain KRE1 (second series), active compounds read low 1.02 | S. cerevisiae deletion strains, locus YNL322C, strain KRE1, active compounds read low 0.99 | S. cerevisiae deletion strains, locus YNR049C, strain mso1, active compounds read low 0.984 | S. cerevisiae deletion strains, locus YNR052C, strain pop2, active compounds read low 0.99 | S. cerevisiae deletion strains, locus YOL006C, strain TOP1, active compounds read low 0.901 | S. cerevisiae deletion strains, locus YOL012C, strain htz1 0.49 | S. cerevisiae deletion strains, locus YOL147C, strain pex11, active compounds read low 1.01 | S. cerevisiae deletion strains, locus YOR001W, strain rrp6, active compounds read low 0.986 | S. cerevisiae deletion strains, locus YOR061W, strain CKA2, active compounds read low 0.98 | S. cerevisiae deletion strains, locus YOR069W, strain VPS5, active compounds read low 0.99 | S. cerevisiae deletion strains, locus YOR070C, strain gyp1, active compounds read low 0.994 | S. cerevisiae deletion strains, locus YOR080W, strain dia2, active compounds read low 1.02 | S. cerevisiae deletion strains, locus YOR083W, strain WHI5, active compounds read low 1 | S. cerevisiae deletion strains, locus YOR106W, strain vam3, active compounds read low 1.05 | S. cerevisiae deletion strains, locus YOR136W, strain idh2, active compounds read low 0.974 | S. cerevisiae deletion strains, locus YOR144C, strain elg1, active compounds read low 0.999 | S. cerevisiae deletion strains, locus YOR184W, strain ser1, active compounds read low 0.991 | S. cerevisiae deletion strains, locus YOR231W, strain MKK1, active compounds read low 0.962 | S. cerevisiae deletion strains, locus YOR265W, strain rbl2, active compounds read low 0.995 | S. cerevisiae deletion strains, locus YOR270C, strain vph1, active compounds read low 0.991 | S. cerevisiae deletion strains, locus YOR290C, strain snf2, active compounds read low 1.04 | S. cerevisiae deletion strains, locus YOR316C, strain cot1, active compounds read low 0.99 | S. cerevisiae deletion strains, locus YPL055C, strain LGE1, active compounds read low 1 | S. cerevisiae deletion strains, locus YPL078C, strain atp4, active compounds read low 1.03 | S. cerevisiae deletion strains, locus YPL240C, strain hsp82, active compounds read low 1.01 | S. cerevisiae deletion strains, locus YPL241C, strain CIN2, active compounds read low 0.979 | S. cerevisiae deletion strains, locus YPR119W, strain clb2, active compounds read low 0.995 | S. cerevisiae deletion strains, locus YPR141C, strain kar3, active compounds read low 0.992 | S. cerevisiae deletion strains, locus YPR163C, strain tif3, active compounds read low 0.972 | S. cerevisiae deletion strains, locus YPR167C, strain met16, active compounds read low 0.985 | S. cerevisiae deletion strains, strain wtn01, active compounds read low 0.996 | S. cerevisiae strains, strain wild type, active compounds read low 0.985
active: S. cerevisiae deletion strains, locus YJR066W, strain TOR1, active compounds read low 0.659 | S. cerevisiae deletion strains, locus YKR001C, strain vps1, active compounds read low 0.745 | S. cerevisiae deletion strains, locus YLR039C, strain RIC1, active compounds read low 0.492 | S. cerevisiae deletion strains, locus YLR113W, strain HOG1, active compounds read low 0.284 | S. cerevisiae deletion strains, locus YLR262C, strain YPT6 (second series), active compounds read low 0.312 | S. cerevisiae deletion strains, locus YLR262C, strain YPT6, active compounds read low 0.415 | S. cerevisiae deletion strains, locus YLR342W, strain FKS1 (second series), active compounds read low 0.526 | S. cerevisiae deletion strains, locus YNL183C, strain NPR1, active compounds read low 0.512 | S. cerevisiae deletion strains, locus YPL051W, strain arl3, active compounds read low 0.8 | S. cerevisiae deletion strains, locus YPL106C, strain sse1, active compounds read low 0.62 | S. cerevisiae deletion strains, locus YPL256C, strain CLN2, active compounds read low 0.629
